About 2,000 (36%) of roughly 5,500 compounds were called active. Not shown: some 18% with an inconclusive outcome. Cut-off read from the data, not from the text of the source: active = normalized growth mostly below about 0.91 (no sharp cut-off); inconclusive = no clear call, values can overlap the other calls; inactive = mostly above about 0.92. This is one part of the list.
Experiment: chemical genetic growth profiling, strain panel (AID 1159580);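 note: tested at 20 µM; growth read once vehicle control cultures reached saturation at 30 °C; 1 = growth at the plate median or of vehicle wells; lower values mean less growth of the strain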
Conditions: growth OD

Measured: normalized growth

CN(C)CC/C=C1/c2ccccc2COc2ccccc21
inactive: S. cerevisiae deletion strains, locus YKL068W, hits give low values 1.02 | S. cerevisiae deletion strains, locus YKL085W, strain MDH1 (second series), hits give low values 1 | S. cerevisiae deletion strains, locus YKL085W, strain MDH1, hits give low values 1 | S. cerevisiae deletion strains, locus YKL160W, strain elf1, hits give low values 1.01 | S. cerevisiae deletion strains, locus YKL190W, strain CNB1, hits give low values 1.02 | S. cerevisiae deletion strains, locus YKR001C, strain vps1, hits give low values 1 | S. cerevisiae deletion strains, locus YKR026C, strain gcn3, hits give low values 1.03 | S. cerevisiae deletion strains, locus YKR091W, strain srl3, hits give low values 1.02 | S. cerevisiae deletion strains, locus YLL001W, strain dnm1, hits give low values 1.01 | S. cerevisiae deletion strains, locus YLL026W, hits give low values 1.02 | S. cerevisiae deletion strains, locus YLL041C, strain sdh2, hits give low values 1.03 | S. cerevisiae deletion strains, locus YLR027C, strain aat2, hits give low values 1.02 | S. cerevisiae deletion strains, locus YLR039C, strain RIC1, hits give low values 1.15 | S. cerevisiae deletion strains, locus YLR058C, strain SHM2, hits give low values 1.01 | S. cerevisiae deletion strains, locus YLR102C, strain apc9, hits give low values 1.01 | S. cerevisiae deletion strains, locus YLR113W, strain HOG1, hits give low values 1.09 | S. cerevisiae deletion strains, locus YLR221C, strain rsa3, hits give low values 1.01 | S. cerevisiae deletion strains, locus YLR258W, strain gsy2, hits give low values 1.02 | S. cerevisiae deletion strains, locus YLR262C, strain YPT6 (second series), hits give low values 1.09 | S. cerevisiae deletion strains, locus YLR262C, strain YPT6, hits give low values 1.14 | S. cerevisiae deletion strains, locus YLR268W, strain sec22, hits give low values 1.02 | S. cerevisiae deletion strains, locus YLR320W, strain mms22, hits give low values 1.01 | S. cerevisiae deletion strains, locus YLR330W, strain CHS5, hits give low values 1.01 | S. cerevisiae deletion strains, locus YLR342W, strain FKS1 (second series), hits give low values 1 | S. cerevisiae deletion strains, locus YLR342W, strain FKS1, hits give low values 1.01 | S. cerevisiae deletion strains, locus YLR357W, strain rsc2, hits give low values 1.02 | S. cerevisiae deletion strains, locus YLR370C, strain arc18, hits give low values 1.02 | S. cerevisiae deletion strains, locus YLR371W, strain rom2, hits give low values 1.01 | S. cerevisiae deletion strains, locus YLR384C, strain iki3, hits give low values 1.03 | S. cerevisiae deletion strains, locus YLR418C, strain cdc73, hits give low values 0.996 | S. cerevisiae deletion strains, locus YML016C, strain PPZ1, hits give low values 1 | S. cerevisiae deletion strains, locus YML032C, strain rad52, hits give low values 1.02 | S. cerevisiae deletion strains, locus YML120C, strain ndi1, hits give low values 1.04 | S. cerevisiae deletion strains, locus YML124C, strain tub3, hits give low values 1.02 | S. cerevisiae deletion strains, locus YMR058W, strain fet3, hits give low values 1.01 | S. cerevisiae deletion strains, locus YMR078C, strain ctf18, hits give low values 1.03 | S. cerevisiae deletion strains, locus YMR125W, strain sto1, hits give low values 1.02 | S. cerevisiae deletion strains, locus YMR129W, hits give low values 1.02 | S. cerevisiae deletion strains, locus YMR205C, strain PFK2, hits give low values 1.04 | S. cerevisiae deletion strains, locus YMR223W, strain ubp8, hits give low values 1.03 | S. cerevisiae deletion strains, locus YMR231W, strain pep5, hits give low values 1.03 | S. cerevisiae deletion strains, locus YMR263W, strain SAP30, hits give low values 1 | S. cerevisiae deletion strains, locus YMR307W, strain GAS1, hits give low values 1.05 | S. cerevisiae deletion strains, locus YNL067W, strain RPL9B, hits give low values 1.01 | S. cerevisiae deletion strains, locus YNL071W, strain lat1, hits give low values 1.02 | S. cerevisiae deletion strains, locus YNL128W, strain TEP1, hits give low values 1.01 | S. cerevisiae deletion strains, locus YNL153C, strain GIM3, hits give low values 0.997 | S. cerevisiae deletion strains, locus YNL183C, strain NPR1, hits give low values 0.989 | S. cerevisiae deletion strains, locus YNL209W, strain ssb2, hits give low values 0.985 | S. cerevisiae deletion strains, locus YNL233W, strain BNI4, hits give low values 1.01 | S. cerevisiae deletion strains, locus YNL248C, strain rpa49, hits give low values 1.01 | S. cerevisiae deletion strains, locus YNL250W, strain rad50, hits give low values 1.04 | S. cerevisiae deletion strains, locus YNL271C, strain bni1, hits give low values 1.01 | S. cerevisiae deletion strains, locus YNL298W, strain CLA4, hits give low values 1.02 | S. cerevisiae deletion strains, locus YNL307C, strain MCK1, hits give low values 1.03 | S. cerevisiae deletion strains, locus YNL322C, strain KRE1 (second series), hits give low values 1.02 | S. cerevisiae deletion strains, locus YNL322C, strain KRE1, hits give low values 1.02 | S. cerevisiae deletion strains, locus YNR049C, strain mso1, hits give low values 1.02 | S. cerevisiae deletion strains, locus YNR052C, strain pop2, hits give low values 1.02 | S. cerevisiae deletion strains, locus YOL006C, strain TOP1, hits give low values 0.974 | S. cerevisiae deletion strains, locus YOL012C, strain htz1 1.18 | S. cerevisiae deletion strains, locus YOL147C, strain pex11, hits give low values 1.01 | S. cerevisiae deletion strains, locus YOR001W, strain rrp6, hits give low values 1.02 | S. cerevisiae deletion strains, locus YOR061W, strain CKA2, hits give low values 1 | S. cerevisiae deletion strains, locus YOR069W, strain VPS5, hits give low values 1.01 | S. cerevisiae deletion strains, locus YOR070C, strain gyp1, hits give low values 1.02 | S. cerevisiae deletion strains, locus YOR080W, strain dia2, hits give low values 1.03 | S. cerevisiae deletion strains, locus YOR083W, strain WHI5, hits give low values 0.99 | S. cerevisiae deletion strains, locus YOR106W, strain vam3, hits give low values 1.02 | S. cerevisiae deletion strains, locus YOR136W, strain idh2, hits give low values 1.03 | S. cerevisiae deletion strains, locus YOR144C, strain elg1, hits give low values 1.01 | S. cerevisiae deletion strains, locus YOR184W, strain ser1, hits give low values 1.05 | S. cerevisiae deletion strains, locus YOR231W, strain MKK1, hits give low values 1.07 | S. cerevisiae deletion strains, locus YOR265W, strain rbl2, hits give low values 1.03 | S. cerevisiae deletion strains, locus YOR270C, strain vph1, hits give low values 1.02 | S. cerevisiae deletion strains, locus YOR290C, strain snf2, hits give low values 1.01 | S. cerevisiae deletion strains, locus YOR316C, strain cot1, hits give low values 1.01 | S. cerevisiae deletion strains, locus YPL051W, strain arl3, hits give low values 1.01 | S. cerevisiae deletion strains, locus YPL055C, strain LGE1, hits give low values 0.981 | S. cerevisiae deletion strains, locus YPL078C, strain atp4, hits give low values 1.02 | S. cerevisiae deletion strains, locus YPL106C, strain sse1, hits give low values 1.02 | S. cerevisiae deletion strains, locus YPL240C, strain hsp82, hits give low values 1.02 | S. cerevisiae deletion strains, locus YPL241C, strain CIN2, hits give low values 1.01 | S. cerevisiae deletion strains, locus YPL256C, strain CLN2, hits give low values 1.04 | S. cerevisiae deletion strains, locus YPR119W, strain clb2, hits give low values 1.01 | S. cerevisiae deletion strains, locus YPR141C, strain kar3, hits give low values 1.01 | S. cerevisiae deletion strains, locus YPR163C, strain tif3, hits give low values 1.01 | S. cerevisiae deletion strains, locus YPR167C, strain met16, hits give low values 1.02 | S. cerevisiae deletion strains, strain wtn01, hits give low values 1.03 | S. cerevisiae strains, strain wild type, hits give low values 1.01

From PubChem BioAssay AID1159580 (chemical genetic matrix, 2015)
